In general, AC50 refers to the concentration at which the activity in the assay is half-maximal.

Several values for one entry are separate records, joined by “and”; a condition that tells them apart may be missing. Equal entries are not always repeated. Results filed as inconclusive are left out. Where a structure was tested more than once in an assay, its records may differ in their call. Activity calls are given as the source filed them. Rule for the calls: active = hit-call score of the fitted dose curve at least 0.9, where 1 is the maximum; inconclusive = response in the unintended direction; inactive = score below 0.9.

A short description of this experiment: ACEA_ER_AUC_viability: ACEA Biosciences xCELLigence Real-Time Cell Analysis on Estrogen Receptor Agonism for Viability (AID 2283782).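 Note: continuous compound exposure with impedance area under curve over 80 h; hit means loss of impedance signal meaning reduced cell growth or viability.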 The protocol:
ACEA_ER is a cell-based, single-readout assay that uses T47D, a human breast cell line, with measurements taken at 80 hours after chemical dosing in a 96-well plate, although TO2 (mc0.srcf) used a 384-well plate. Differences in plate size can be ignored given data normalization.ACEA_ER_AUC_viability is one of two assay component(s) measured or calculated from the ACEA_ER assay. It is designed to make measurements of real-time cell-growth kinetics, a form of growth reporter, as detected with electrical impedance signals by Real-Time Cell Electrode Sensor (RT-CES) technology.Data from the assay component ACEA_ER_AUC_viability was analyzed in the positive analysis fitting direction relative to DMSO as the negative control and baseline of activity. Using a type of growth reporter, loss-of-signal activity can be used to understand changes in the viability. Furthermore, this assay endpoint can be referred to as a secondary readout, because this assay has produced multiple assay endpoints where this one serves a viability function. To generalize the intended target to other relatable targets, this assay endpoint is annotated to the cell cycle intended target family, where the subfamily is cytotoxicity.
The xCELLigence system Multi-E-Plate stations were used to measure the time-dependent response to chemicals. Each compound was tested in an eight-point, 1:4 serial dilution series starting at a maximum final concentration of 100 uM. A maximum starting concentration of 0.5% DMSO was present in the 100 uM chemical samples and was diluted along with the test article dilution series. The screen was performed in biological duplicate using two separate, 96-well, E-Plates 96 for each dilution series (n = 2). Positive controls (MG132 and E2) and a negative control (assay media) were tested in quadruplicate on each testing plate. Then, 0.5% and 0.125% DMSO were tested in duplicates in each plate to serve as solvent controls for the 2 highest concentrations of testing compounds: 100 uM and 25 uM. Reference compounds were tested with 8 concentrations with 1:5 serial dilutions. All screening was carried out by ACEA Biosciences, Inc. (San Diego, CA). T-47D cells purchased from ATCC were maintained in RPMI1640 media supplemented with 10% characterized fetal bovine serum (FBS). Before screening, T-47D cells were preconditioned in assay medium: phenol red-free RPMI1640 supplemented with 10% charcoal-stripped FBS. Cells were then detached and seeded in E-Plates 96 in assay medium. After overnight monitoring of growth once every hour, compounds were added to […] cells and remained in the medium until the end of the experiment. Cellular responses were then recorded once every 5 min for the first 5 h, and once every hour for an additional 100 h.
Regarding `C=CCOCC(CO)(CO)CO`, the molecule was called inactive.
Turning to `CC(C)c1c(C(=O)Nc2ccccc2)c(-c2ccccc2)c(-c2ccc(F)cc2)n1CC[C@@H](O)C[C@@H](O)CC(=O)O`, the half-maximal activity concentration (AC50) was 2.91 µM (active).
Same read-out and setting: the value for `CCCCc1oc2ccccc2c1C(=O)c1cc(I)c(OCCN(CC)CC)c(I)c1` was 11.5 µM (active); that for `Cn1sccc1=O` was 40.2 µM (active); that for `OCC(F)(F)C(F)(F)C(F)(F)C(F)(F)C(F)(F)C(F)(F)C(F)(F)C(F)(F)C(F)(F)C(F)(F)C(F)(F)F` was 16.6 µM (active).
`CCCCN(C)C`: the result was inactive.
For `COCN(COC)c1nc(N(COC)COC)nc(N(COC)COC)n1`, the molecule was classed as inactive.
On the same count and under the same terms, the value for `c1ccc2c(c1)CCC2` was “inactive”.
On the same count and under the same terms, the value for `C/C=C/C(=O)C1=C(C)CCCC1(C)C` was “inactive”.
Consider `O=C(O)C(F)(F)OC(F)(F)C(F)(F)OC(F)(F)C(F)(F)OC(F)(F)C(F)(F)C(F)(F)C(F)(F)F`, for which the AC50 is 119 µM (active).
Same read-out and setting: the value for `Cc1cc(C(C)(C)C)c(O)c(C(C)(C)C)c1` was 79.4 µM (active); that for `CC(C)(C)C1CCCCC1O` (stereo not given) was 77.7 µM (active).
As for `N=C(N)c1ccc(OCCCCCOc2ccc(C(=N)N)cc2)cc1`, the half-maximal activity concentration (AC50) was 63.5 µM (active).
The same measure, in the same setting: as for `CCCCCCCCC(C)=O`, the figure is 9.92 µM (active).
As for `O=C(O)CCC(F)(F)C(F)(F)C(F)(F)C(F)(F)C(F)(F)F`, the molecule was classed as inactive.
As to `CCCCC(CC)C(=O)O` (stereo not given), the result was inactive.
Consider `CCc1ccccc1O`, for which the molecule was called inactive.
Regarding `Oc1cccc2c(O)cccc12`, the AC50 is 20.2 µM (active).
Turning to `CCCCC(CC)C(=O)OCCOCCOCCOCCOC(=O)C(CC)CCCC` (stereo not given), the molecule was classed as inactive.
As to `Cc1cncc(C)c1`, the half-maximal activity concentration (AC50) is 12.1 µM (active).
`COc1cc([N+](=O)[O-])ccc1N`: the molecule was called inactive.
As to `NC(=NCCCCCCN=C(N)/N=C(\N)Nc1ccc(Cl)cc1)/N=C(\N)Nc1ccc(Cl)cc1`, the AC50 is 8.38 µM (active) and 9.06 µM (active).
Turning to `CCC(C)c1ccccc1O` (stereo not given), the AC50 is 79.7 µM (active).
Regarding `CC1=NN(c2ccccc2)C(=O)C1`, the molecule was classed as inactive.
On the same count and under the same terms, as for `NCCN`, the entry is “inactive”; as for `CCOC=C(C(=O)OCC)C(=O)OCC`, “inactive”.
In the case of `OCCN1CN(CCO)CN(CCO)C1`, the AC50 is 81.8 µM (active).
As to `COC(O)c1ccccc1` (stereo not given), the molecule was classed as inactive.
Take `CCCCCCCCCC=CCC1CC(=O)OC1=O` (stereo not given): the molecule was classed as inactive.
Regarding `O=C1C=CC(=O)N1c1cccc(N2C(=O)C=CC2=O)c1`, the AC50 is 23.6 µM (active).
The same measure, in the same setting: as for `c1cc[nH]c1`, the figure is 50 µM (active).
As for `Cc1ccc(S(=O)(=O)O)cc1`, the molecule was called inactive.
Consider `CCC(C)c1nccnc1OC` (stereo not given), for which the outcome was inactive.
On to `O=C1OC2(c3ccccc31)c1cc(I)c(O)c(I)c1Oc1c2cc(I)c(O)c1I`, for which the AC50 is 18.5 µM (active) and the molecule was classed as inactive.
In the case of `CCCCCC(C)OC(=O)COc1ccc(Cl)c2cccnc12` (stereo not given), the molecule was called inactive.
Still for that read-out and setting: as for `CC(C)(O)C(=O)c1ccccc1`, the entry is “inactive”.
Take `Cc1ccc(C(=O)c2ccccc2)cc1`: the AC50 is 72.3 µM (active).
For `O=S(=O)(O)C(F)(F)C(F)(F)C(F)(F)C(F)(F)C(F)(F)C(F)(F)C(F)(F)C(F)(F)C(F)(F)C(F)(F)F`, the call was inactive.
Still for that read-out and setting: as for `CCCCCCCCCCCCCCC`, the entry is “inactive”.

(Values after PubChem BioAssay (EPA / NIEHS).)
